Several values for one entry are separate records, joined by “and”; a condition that tells them apart may be missing. Equal values may be shown once. The campaign covered roughly 2,400 compounds. About 1,400 (58%) were called active.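 How the source made its calls: active means inhibition of 30% or more at any tested dose; inconclusive means primary hits over the limit that were never retested; inactive means the rest.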 So high a share suggests a set chosen from earlier hits. Some of the results follow.
Experiment: coupled detection enzyme interference, dose response, artefact control for MgcRacGAP inhibitor project, biochemical, coupled enzyme counter-screen (AID 624351);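 further: signal is the ADP detection kit reading of free GDP without any GAP enzyme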;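 on inhibition: 0% = median positive control wells and 100% = median negative control wells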
Conditions: ADP Hunter coupled enzyme counter-screen, fluorescence, no MgcRacGAP; series mostly up to 80 µM
In the case of Nc1ccc(-c2ccc(N)cc2)cc1, the IC50 is reported as 8 µM (active). For CNC(=O)Oc1ccc(-c2cn3cc(C)ccc3n2)cc1, the IC50 was 37.7 µM (active). With CCc1ccc(CNCCc2c[nH]c3ccccc23)cc1 the IC50 was “inactive”. For Nc1ccc(N=Nc2ccc(N)cc2)cc1, the IC50 was 20.5 µM (active). In the case of N/C(=N\[N+](=O)[O-])N/N=C/c1ccc(O)cc1, the IC50 is reported as 20.8 µM (active). With CC[N+](C)(CC)CCCCOc1ccc2c(c1)C(=O)c1cc(OCCCC[N+](C)(CC)CC)ccc1-2 the IC50 was “inactive”. With CN(C)c1ccc(NC(=O)CN2C(=O)CN=C(c3ccccc3)c3ccccc32)cc1 the IC50 was 73.3 µM (active). For CC1CN1P(=O)(Oc1ccc2ccccc2c1)N1CC1C (centres undefined), the IC50 was “inactive”. For NCCc1cc(O)c(O)cc1O, the inhibition was -8.6% [at 5 µM] (inactive) and -17.1% [at 5 µM] (inactive). For COc1ccc(CCNCc2ccccc2)cc1, the IC50 was “inactive”. In the case of O=P(Oc1ccc(-c2ccccc2)cc1)(N1CC1)N1CC1, the IC50 is reported as “inactive”. For O=c1c2ccccc2nc(/C=C/c2ccc(O)cc2)n1-c1ccccc1O, the IC50 was 60.4 µM (active). With O=C(COc1ccccc1)N1CCN(C2CCCC2)CC1 the IC50 was “inactive”. For COc1ccc(OC)c(N2C(=O)NC(=O)/C(=C/c3ccc([N+](=O)[O-])s3)C2=O)c1, the IC50 was “inactive”. For COc1ccccc1CNCCc1cccc(Cl)c1, the IC50 was “inactive”. For O=C1NC(=S)N(c2ccccc2)C(=O)/C1=C/c1ccco1, the IC50 was “inactive”. In the case of O=C(Cc1ccccc1)N1CCN(Cc2ccc(F)cc2)CC1, the IC50 is reported as “inactive”. With Cc1ccc(N2C(=O)NC(=O)/C(=C/c3ccoc3)C2=O)cc1 the IC50 was “inactive”. With CC1=NNC(=O)C1Br (centres undefined) the IC50 was “inactive”. With Cc1nn(CCC#N)c2c1P(=S)(N1CCCC1)OC(c1ccc(F)cc1)=N2 (centres undefined) the IC50 was “inactive”. In the case of COc1cc(N2CCOCC2)ccc1/C=C1\C(=O)NC(=O)N(Cc2ccc3c(c2)OCO3)C1=O, the IC50 is reported as “inactive”. In the case of O=C(O)Cn1cc(/C=C2\C(=O)NC(=O)N(c3ccc(Cl)cc3)C2=O)c2ccccc21, the IC50 is reported as “inactive”. In the case of O=C1NC(=O)N(CCC2=CCCCC2)C(=O)/C1=C/c1ccc(O)cc1, the IC50 is reported as “inactive”. For COc1ccc(N2CC2c2ccncc2)cc1 (centres undefined), the IC50 was “inactive”. For COc1ccccc1OCC#CCN1CCCC(C)C1 (centres undefined), the IC50 was “inactive”. For Nc1ccc2c3c(cccc13)-c1ccccc1-2, the IC50 was 55.5 µM (active). With COP(=S)(OC)SCn1nnc2ccccc2c1=O the IC50 was “inactive”. For O=C(CNC1CCCC1)Nc1ccc(N2CCCCCC2)cc1, the IC50 was “inactive”. In the case of Cc1cc(N(C)C)ccc1N=Nc1ccc(N)cc1, the IC50 is reported as 33.7 µM (active).
